Bioassay records: PubChem, several laboratories
Sampled rows, rich in hits. Any-hit rate of the full collection: about 4.6%.
ADAM17 inh: ADAM17 inhibitors, primary screen, biochemical, QFRET; recombinant ADAM17, EDANS/DABCYL FRET peptide cleavage; Disintegrin and metalloproteinase domain-containing protein 17 (Homo sapiens), P78536; inhibition, % at 6.95 µM; 370,000 tested, 0.83% active;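 active = inhibition above the mean of compounds lying between control limits plus 3 SD, set per campaign, cut at about 8.5% in these data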;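 note: 0% = DMSO-only wells as the low control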
NR3A LBD binder: binders of NR3A ligand-binding domain, primary screen, biophysical, differential scanning fluorimetry, uHTS; Glutamate receptor ionotropic, NMDA 3A (GRIN3A) ligand-binding domain; NR3A LBD differential scanning fluorimetry, Tm shift; 0% = protein alone, 100% = glycine-bound protein; Tm shift relative to glycine control, % at 25 µM; 340,000 tested, 2.5% active; AID 1259313, 2017;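 active = melting temperature shift of at least 10% of the positive control shift, at one fixed dose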
FAS TE block: FAS thioesterase domain inhibitors, primary screen, biochemical, fluorescence intensity, uHTS; Fatty acid synthase (Homo sapiens), P49327; recombinant FAS-TE, OMFH fluorogenic substrate, fluorescence endpoint; inhibition, % at 15 µM; 360,000 tested, 0.67% active;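 active = compounds whose normalised, plate-corrected inhibition of enzyme fluorescence in the single-dose primary screen is 50% or more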;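 note: 0% = DMSO with enzyme and 100% = substrate without enzyme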
Target sequence (P49327 whole entry, looked up, the tested form may be a part): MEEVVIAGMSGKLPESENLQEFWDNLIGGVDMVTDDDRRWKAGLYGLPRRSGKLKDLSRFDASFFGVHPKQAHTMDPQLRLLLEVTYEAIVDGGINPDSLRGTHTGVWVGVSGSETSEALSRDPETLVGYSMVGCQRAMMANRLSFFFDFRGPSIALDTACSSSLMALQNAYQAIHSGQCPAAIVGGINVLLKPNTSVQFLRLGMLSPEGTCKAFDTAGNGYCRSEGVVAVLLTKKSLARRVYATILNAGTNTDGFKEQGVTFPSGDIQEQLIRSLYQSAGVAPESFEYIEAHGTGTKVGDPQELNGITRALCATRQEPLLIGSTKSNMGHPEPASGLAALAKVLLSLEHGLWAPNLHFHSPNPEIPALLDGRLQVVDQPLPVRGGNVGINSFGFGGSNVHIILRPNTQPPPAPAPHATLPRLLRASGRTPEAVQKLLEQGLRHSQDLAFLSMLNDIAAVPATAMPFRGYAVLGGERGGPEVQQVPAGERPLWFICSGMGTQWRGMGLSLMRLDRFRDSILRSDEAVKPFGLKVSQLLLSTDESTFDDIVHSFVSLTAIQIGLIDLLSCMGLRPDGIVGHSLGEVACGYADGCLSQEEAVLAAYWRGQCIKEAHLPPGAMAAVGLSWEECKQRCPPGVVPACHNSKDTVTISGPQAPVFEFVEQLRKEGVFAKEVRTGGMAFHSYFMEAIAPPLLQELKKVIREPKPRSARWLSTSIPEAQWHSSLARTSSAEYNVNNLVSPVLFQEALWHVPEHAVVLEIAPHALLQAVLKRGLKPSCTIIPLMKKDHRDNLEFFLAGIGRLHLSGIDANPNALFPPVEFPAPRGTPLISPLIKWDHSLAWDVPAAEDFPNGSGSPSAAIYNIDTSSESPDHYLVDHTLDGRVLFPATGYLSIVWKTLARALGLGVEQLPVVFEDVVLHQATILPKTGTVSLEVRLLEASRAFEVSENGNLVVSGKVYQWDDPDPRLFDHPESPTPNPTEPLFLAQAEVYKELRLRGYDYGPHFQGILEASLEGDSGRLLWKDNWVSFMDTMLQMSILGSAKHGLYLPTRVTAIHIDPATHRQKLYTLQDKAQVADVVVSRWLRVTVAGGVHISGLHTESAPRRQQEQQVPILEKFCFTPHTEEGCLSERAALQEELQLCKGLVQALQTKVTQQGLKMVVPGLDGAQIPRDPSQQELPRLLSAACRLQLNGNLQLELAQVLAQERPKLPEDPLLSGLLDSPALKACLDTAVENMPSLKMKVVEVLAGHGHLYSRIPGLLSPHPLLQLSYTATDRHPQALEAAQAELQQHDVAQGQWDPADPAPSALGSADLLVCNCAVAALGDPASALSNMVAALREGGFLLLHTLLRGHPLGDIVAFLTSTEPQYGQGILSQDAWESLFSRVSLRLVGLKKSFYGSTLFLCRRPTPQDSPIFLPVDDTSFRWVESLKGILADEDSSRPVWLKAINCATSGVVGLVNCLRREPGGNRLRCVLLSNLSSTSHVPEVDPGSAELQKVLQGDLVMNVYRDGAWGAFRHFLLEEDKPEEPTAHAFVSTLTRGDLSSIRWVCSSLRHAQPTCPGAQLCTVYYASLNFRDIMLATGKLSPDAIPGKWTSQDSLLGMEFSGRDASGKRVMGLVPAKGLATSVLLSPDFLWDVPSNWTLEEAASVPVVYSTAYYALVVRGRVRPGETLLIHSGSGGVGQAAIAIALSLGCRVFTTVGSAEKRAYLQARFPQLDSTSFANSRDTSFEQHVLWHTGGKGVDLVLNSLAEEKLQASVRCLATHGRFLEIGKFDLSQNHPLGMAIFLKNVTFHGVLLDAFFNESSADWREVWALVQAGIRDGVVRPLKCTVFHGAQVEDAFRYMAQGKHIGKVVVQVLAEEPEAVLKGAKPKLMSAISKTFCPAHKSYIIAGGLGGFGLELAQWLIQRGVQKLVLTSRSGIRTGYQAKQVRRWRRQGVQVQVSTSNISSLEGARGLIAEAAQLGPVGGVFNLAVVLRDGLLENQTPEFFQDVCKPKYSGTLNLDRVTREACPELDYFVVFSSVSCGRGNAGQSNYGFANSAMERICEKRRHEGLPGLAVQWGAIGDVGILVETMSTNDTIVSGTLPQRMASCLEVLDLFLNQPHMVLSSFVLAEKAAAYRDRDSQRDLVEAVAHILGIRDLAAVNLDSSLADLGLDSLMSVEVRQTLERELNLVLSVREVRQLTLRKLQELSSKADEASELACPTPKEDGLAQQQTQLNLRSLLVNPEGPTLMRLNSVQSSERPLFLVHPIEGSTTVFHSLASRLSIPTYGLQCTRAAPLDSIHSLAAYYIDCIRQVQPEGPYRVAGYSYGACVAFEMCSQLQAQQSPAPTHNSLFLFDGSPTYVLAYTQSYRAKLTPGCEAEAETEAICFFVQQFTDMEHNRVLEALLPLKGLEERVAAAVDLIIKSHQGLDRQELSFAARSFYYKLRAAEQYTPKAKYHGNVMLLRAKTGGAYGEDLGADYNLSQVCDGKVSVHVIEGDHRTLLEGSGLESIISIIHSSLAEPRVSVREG
proKLK7 act: proKLK7 zymogen activators, primary screen, biochemical, fluorescence intensity. Kallikrein-7 (Homo sapiens), P49862. activation, % at 7 µM. 370,000 tested, 0.9% active. purified proKLK7, EDANS-DABCYL substrate fluorescence; 100% is mature enzyme control, 0% vehicle;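 active = activation above the mean of all tested compounds plus 3 SD, computed per campaign excluding outliers beyond control limits, cut at about 13% in these data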
ADAM10 inh: human ADAM10 inhibitors, primary screen, biochemical, QFRET, HTS; Disintegrin and metalloproteinase domain-containing protein 10 (Homo sapiens), O14672; recombinant ADAM10, EDANS/DABCYL FRET peptide cleavage, 3 h; inhibition, % at 7 µM; 370,000 tested, 0.62% active; AID 720582, 2013;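 active = inhibition above a per-campaign cutoff equal to the mean of compounds falling between control-based bounds plus 3 SD, cut at about 20% in these data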;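 note: 0% = DMSO wells while the 100% control is not disclosed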
ADAM10 confirm: human ADAM10 inhibitors, confirmation, biochemical, QFRET, triplicate; shares compounds with ADAM10 inh; 2,100 tested, 1% active; ADAM10 QFRET peptide cleavage, EDANS fluorescence; AID 743208, 2013; inhibition, % at 6.95 µM;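 active = inhibition above about 20% chosen separately for each screening run, limit read from the data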;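 note: 0% = DMSO wells and 100% = marimastat wells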
ADAM17 ctr: ADAM17 inhibitors, counter-screen for ADAM10 exosite inhibitor project, biochemical, QFRET, high throughput; shares compounds with ADAM10 inh; ADAM17 QFRET peptide cleavage, EDANS fluorescence; inhibition, % at 6.95 µM; 2,100 tested, 0.5% active; AID 743214, 2013;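 active = mean triplicate inhibition above the solvent-only control wells' mean plus 3 SD, cut at about 12% in these data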;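 note: 0% = DMSO wells and 100% = marimastat wells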
ADAM10 counter: ADAM10 inhibitors, counter-screen for ADAM17 exosite inhibitor project, biochemical, FRET, human ADAM10; inhibition, % at 6.95 µM; AID 743256, 2014; shares compounds with ADAM17 inh; recombinant ADAM10, EDANS/DABCYL FRET peptide cleavage, 3 h; 2,900 tested, 47% active;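 active = mean inhibition over the triplicate runs exceeds the activity threshold set in the earlier primary screen, cut at about 20% in these data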;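 note: 0% = DMSO wells and 100% = marimastat wells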
ADAM17 confirm: ADAM17 inhibitors, hit retest, confirmation, biochemical, QFRET peptide cleavage; 2,900 tested, 65% active; shares compounds with ADAM17 inh; inhibition, % at 6.95 µM; recombinant ADAM17, EDANS/DABCYL QFRET peptide cleavage; AID 743257, 2014;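 active = mean inhibition across replicates above the hit cutoff set in the primary screen, cut at about 8.5% in these data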;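 note: 0% = DMSO wells and 100% = marimastat wells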
Numbers without * were called inactive; / = no result given.

SMILES	ADAM17 inh	NR3A LBD binder	FAS TE block	proKLK7 act	ADAM10 inh	ADAM10 confirm	ADAM17 ctr	ADAM10 counter	ADAM17 confirm
Cn1cccc1C(=O)Nc1ccc(Cl)c(S(=O)(=O)N2CCCCC2)c1	16.9*	-3.0	14.7	-0.2	39.9*	3.3	0.7	10.2	6.4
CCCCC(=O)NC(c1ccc([N+](=O)[O-])cc1)c1c(O)ccc2ccccc12 (stereo not given)	10.6*	-1.1	39.5	0.0	27.5*	8.3	2.2	36.2*	18.9*
O=C(/C=C/c1ccc([N+](=O)[O-])cc1)c1ccccc(=O)c1O	11.5*	-0.2	7.6	-0.1	25.3*	12.8	4.2	31.9*	33.3*
CCCCOCCCNC(=O)C[C@H]1C(=O)N(CCCOC)C2=CCCCC[C@]21C(=O)OC	0.6	/	/	-0.7	-1.8	/	/	/	/
CSCCC(c1nc2ccccc2[nH]1)n1c(/C=C/c2ccc(Cl)cc2)nc2ccccc21 (stereo not given)	8.0	/	/	0.3	-6.0	/	/	/	/
O=C(COc1ccc2c3c(c(=O)oc2c1)CCC3)N1CCCCC1	-64.6	-1.5	3.4	0.4	-179.6	/	/	/	/
COc1ccc2c(c1)[C@@H](NC(=O)c1ccncc1)[C@H](C)[C@H]2c1ccccc1	-1.2	/	/	0.3	0.4	/	/	/	/
CNC(=O)CCc1[nH]c2ccccc2c1Sc1ccccc1	9.1*	-3.8	2.5	0.6	19.8*	1.0	0.2	4.4	3.3
COc1ccc(CN(CC#Cc2ccccc2)Cc2ccccc2)c(OC)c1	0.5	/	/	1.0	-1.0	/	/	/	/
CC(O)(c1ccc(F)c(F)c1)c1nc(-c2cccc(C(F)(F)F)c2)cs1 (stereo not given)	11.0*	/	49.6	0.1	26.3*	10.7	3.2	32.7*	16.8*
O=C(Nc1cccc(-c2nc3ccccc3[nH]2)c1)c1ccco1	-0.2	6.8	-1.1	-0.2	3.3	/	/	/	/
CCOC(=O)N1CCN(S(=O)(=O)c2ccc(C(=O)NNc3nc4c(C)cccc4s3)cc2)CC1	8.3	-26.1	10.7	-0.7	7.7	/	/	/	/
N#C/C(=C\c1ccccc1)C(=O)NNS(=O)(=O)c1cccc([N+](=O)[O-])c1	34.8*	-10.0	-8.3	-0.3	69.3*	3.3	0.8	7.9	5.7
CCc1nnc(NS(=O)(=O)c2ccc(NC(=O)c3cccc([N+](=O)[O-])c3)cc2)s1	-3.5	-1.6	-8.7	0.0	1.2	/	/	/	/
CC(C)CN1C(=O)C[C@@]2(C(=O)N(C)c3ccc(NC(=O)C(F)(F)F)cc32)C1c1ccccc1 (stereo not given in full)	-5.5	/	/	-0.3	-5.4	/	/	/	/
OC(c1ccc(Cl)c(F)c1)c1ncc(-c2ccc(Oc3ccccc3)cc2)[nH]1 (stereo not given)	4.4	/	20.9	0.9	10.5	/	/	/	/
Cc1cc(C)cc(NC(=O)OC2CC3CC2[C@H]2CCCCN2[C@H]3C)c1 (stereo not given in full)	3.7	/	/	0.7	-1.6	/	/	/	/
Cc1ccc(Nc2nc(N)nc(CSc3nc4ccccc4s3)n2)cc1	12.9*	17.0*	31.4	0.2	28.9*	11.4	4.4	42.8*	25.2*
